For 16 compounds, composite z-score and z-score results are on record in PubChem BioAssay.

Calls of active or inactive are those of the source.

The nature of assay [1]: binders of probe aFSTL3 on microarray, primary screen, stem cell growth factor project, biochemical, small-molecule microarray, fluorescence 635/667 (AID 1064).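 Also: measures binding of the biotinylated anti-FSTL3 antibody to printed compounds.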 The following applies: higher = more signal.
A short description of assay [2]: binders from COS7 lysate, DM2A8 probe, primary screen, torsin A project, cell lysate, small-molecule microarray, fluorescence 635/667 (AID 1065). The following applies: higher = more signal, COS7 lysate expressing mutant human TOR1A.
Assay [3] can be described thus: binders of probe aFGF2 on microarray, primary screen, stem cell growth factor project, biochemical, small-molecule microarray, fluorescence 635/667 (AID 1067).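 Also: measures binding of biotinylated aFGF2 protein to printed compounds on slides; z-score merges feature fluorescence and signal-to-noise across triplicate slides.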 The settings on record: higher = more signal.
Assay [4] is described as follows: binders of probe aFGF10 on microarray, primary screen, stem cell growth factor project, biochemical, small-molecule microarray, fluorescence 635/667 (AID 1071).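 Also: score merges 667 nm spot intensity and signal to noise from triplicate slides.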 The following applies: higher = more signal.
Assay [5] deals with Neurogenic locus notch homolog protein 2 (Homo sapiens) (UniProt Q04721). Nature of the assay: Notch2 binders on small-molecule microarrays, primary screen, biochemical, small-molecule microarray, 635 nm fluorescence, stem cell growth factors (AID 1073). The following applies: Notch2 binding, higher = more signal.
Chain of Neurogenic locus notch homolog protein 2 (Homo sapiens) (Q04721 whole entry, looked up, canonical isoform): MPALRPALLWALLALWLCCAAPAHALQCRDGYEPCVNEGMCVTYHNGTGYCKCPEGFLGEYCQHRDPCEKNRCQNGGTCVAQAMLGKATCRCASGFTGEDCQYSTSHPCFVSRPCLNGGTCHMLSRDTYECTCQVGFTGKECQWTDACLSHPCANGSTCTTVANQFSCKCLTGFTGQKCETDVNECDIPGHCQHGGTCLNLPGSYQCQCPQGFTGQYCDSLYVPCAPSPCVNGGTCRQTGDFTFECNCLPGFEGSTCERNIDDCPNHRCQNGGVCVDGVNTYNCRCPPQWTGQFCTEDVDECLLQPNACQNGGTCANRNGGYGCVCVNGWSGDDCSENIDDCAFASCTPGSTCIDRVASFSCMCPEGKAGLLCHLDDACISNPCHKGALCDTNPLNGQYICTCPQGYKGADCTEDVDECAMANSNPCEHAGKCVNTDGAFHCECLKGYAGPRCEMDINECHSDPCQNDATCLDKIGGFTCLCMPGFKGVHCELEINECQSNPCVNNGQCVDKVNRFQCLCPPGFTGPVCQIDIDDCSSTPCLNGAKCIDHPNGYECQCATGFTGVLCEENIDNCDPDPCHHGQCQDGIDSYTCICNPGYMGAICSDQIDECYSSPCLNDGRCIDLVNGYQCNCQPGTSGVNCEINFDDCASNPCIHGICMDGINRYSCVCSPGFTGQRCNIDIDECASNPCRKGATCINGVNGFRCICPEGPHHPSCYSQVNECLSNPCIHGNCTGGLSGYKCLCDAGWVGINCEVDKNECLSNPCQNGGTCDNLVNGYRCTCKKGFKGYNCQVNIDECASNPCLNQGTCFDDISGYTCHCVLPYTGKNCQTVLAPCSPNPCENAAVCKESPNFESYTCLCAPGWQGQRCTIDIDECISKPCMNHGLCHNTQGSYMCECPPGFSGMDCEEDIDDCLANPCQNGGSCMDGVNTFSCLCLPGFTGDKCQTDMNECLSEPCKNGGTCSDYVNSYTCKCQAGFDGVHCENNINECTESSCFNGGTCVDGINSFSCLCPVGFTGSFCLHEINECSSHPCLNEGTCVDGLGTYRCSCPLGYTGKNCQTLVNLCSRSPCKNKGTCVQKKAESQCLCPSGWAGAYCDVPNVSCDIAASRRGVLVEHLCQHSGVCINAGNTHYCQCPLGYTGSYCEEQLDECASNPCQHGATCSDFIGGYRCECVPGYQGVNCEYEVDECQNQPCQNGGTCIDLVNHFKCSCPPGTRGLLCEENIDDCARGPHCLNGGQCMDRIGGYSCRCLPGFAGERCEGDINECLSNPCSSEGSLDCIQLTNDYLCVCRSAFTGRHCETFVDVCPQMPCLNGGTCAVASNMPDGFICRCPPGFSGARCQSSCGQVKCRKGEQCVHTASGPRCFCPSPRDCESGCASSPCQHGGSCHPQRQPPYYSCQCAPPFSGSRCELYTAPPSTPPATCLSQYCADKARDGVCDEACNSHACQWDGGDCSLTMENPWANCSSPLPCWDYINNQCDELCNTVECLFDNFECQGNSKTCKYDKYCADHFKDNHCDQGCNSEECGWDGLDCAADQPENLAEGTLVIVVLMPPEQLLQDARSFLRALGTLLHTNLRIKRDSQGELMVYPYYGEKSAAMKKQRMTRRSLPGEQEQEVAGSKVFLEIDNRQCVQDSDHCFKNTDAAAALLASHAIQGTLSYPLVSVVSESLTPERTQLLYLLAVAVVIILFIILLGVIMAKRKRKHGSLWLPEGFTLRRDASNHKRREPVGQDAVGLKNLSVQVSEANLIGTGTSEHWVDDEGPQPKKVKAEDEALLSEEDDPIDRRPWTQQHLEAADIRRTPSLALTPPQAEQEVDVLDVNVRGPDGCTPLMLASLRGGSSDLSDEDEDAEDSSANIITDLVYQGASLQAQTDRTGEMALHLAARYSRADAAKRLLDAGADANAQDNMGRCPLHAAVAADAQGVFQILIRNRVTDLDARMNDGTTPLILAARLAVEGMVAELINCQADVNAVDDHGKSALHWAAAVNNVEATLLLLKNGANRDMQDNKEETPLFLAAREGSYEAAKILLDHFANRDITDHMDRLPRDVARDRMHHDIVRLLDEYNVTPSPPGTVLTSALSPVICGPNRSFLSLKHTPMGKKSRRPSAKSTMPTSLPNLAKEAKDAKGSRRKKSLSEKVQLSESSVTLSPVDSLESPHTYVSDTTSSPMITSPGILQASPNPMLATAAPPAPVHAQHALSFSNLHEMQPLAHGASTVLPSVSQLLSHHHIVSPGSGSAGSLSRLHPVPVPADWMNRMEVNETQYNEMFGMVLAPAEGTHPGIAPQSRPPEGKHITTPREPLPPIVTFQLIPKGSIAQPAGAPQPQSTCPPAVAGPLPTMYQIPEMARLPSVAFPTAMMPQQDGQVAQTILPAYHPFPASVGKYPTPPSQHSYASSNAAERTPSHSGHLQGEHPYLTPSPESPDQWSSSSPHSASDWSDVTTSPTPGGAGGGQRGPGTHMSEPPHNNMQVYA
In assay [6] the target is Pro-neuregulin-1, membrane-bound isoform (Homo sapiens) (UniProt Q02297). The experiment in a line: NRG1 binders on small-molecule microarrays, primary screen, psychiatric disease protein project, biochemical, small-molecule microarray, fluorescence 635/667 (AID 1075).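 Also: score combines 667 nm spot fluorescence with signal to noise.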 The settings on record: NRG1 binding, 635 nm fluorescence, higher = more signal.
Chain of Pro-neuregulin-1, membrane-bound isoform (Homo sapiens) (Q02297 whole entry, looked up, the tested form may be a part, canonical isoform): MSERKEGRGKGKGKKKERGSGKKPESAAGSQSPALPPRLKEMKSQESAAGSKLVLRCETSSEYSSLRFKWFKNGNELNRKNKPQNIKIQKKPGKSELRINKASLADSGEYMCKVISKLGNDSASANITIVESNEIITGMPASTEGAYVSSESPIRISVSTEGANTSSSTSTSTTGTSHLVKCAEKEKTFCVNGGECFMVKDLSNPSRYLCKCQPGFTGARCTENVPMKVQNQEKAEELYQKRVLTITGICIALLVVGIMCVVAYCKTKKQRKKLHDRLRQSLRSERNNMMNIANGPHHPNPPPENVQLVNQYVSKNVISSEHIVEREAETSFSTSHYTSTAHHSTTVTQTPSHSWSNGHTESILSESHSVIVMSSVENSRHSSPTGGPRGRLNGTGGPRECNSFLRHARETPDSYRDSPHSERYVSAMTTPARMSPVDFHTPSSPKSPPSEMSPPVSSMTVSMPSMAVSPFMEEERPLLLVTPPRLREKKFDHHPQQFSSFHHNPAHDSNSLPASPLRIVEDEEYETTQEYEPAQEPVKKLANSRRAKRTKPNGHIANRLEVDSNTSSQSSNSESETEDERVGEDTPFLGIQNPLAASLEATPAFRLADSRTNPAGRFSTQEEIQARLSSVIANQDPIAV
The subject of assay [7] is Neuregulin-1 EGF-like domain. The experiment in a line: binders of neuregulin-1 EGF-like domain, primary screen, biochemical, small-molecule microarray, 635 nm fluorescence (AID 1081).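 Also: binding of the protein to compounds printed on small-molecule microarray slides.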 The following applies: small-molecule microarray binding, higher = more signal.
The nature of assay [8]: FRG1 promoter luciferase signal modulators, primary screen, FRG1 inhibition for FSHD, cell-based, C2C12 myotubes, firefly/Renilla luciferase, luminescence (AID 1084). The settings on record: higher = more signal, called active from +8 up or from −8 down.
Assay [9] in a line: binders of probe aFST on microarray, primary screen, stem cell growth factor project, biochemical, small-molecule microarray, fluorescence 635/667 (AID 1086).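 Also: score merges 667 nm fluorescence with signal-to-noise of each printed compound spot.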 The following applies: higher = more signal.
Assay [10] in a line: binders of probe aHhip on microarray, primary screen, stem cell growth factor project, biochemical, small-molecule microarray, fluorescence 635/667 (AID 1087).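 Also: score merges spot fluorescence at 667nm with spot signal to noise ratio.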 The settings on record: higher = more signal.

Regarding `COCCOC(=O)N1C(=O)[C@@]2(c3cc(C#CCNC(N)=O)ccc31)[C@H](C(=O)Nc1nc3ccccc3s1)[C@H]1C(=O)O[C@H](c3ccccc3)[C@H](c3ccccc3)N1[C@@H]2c1ccc(O)cc1`, the composite z-score was -0.145 in assay [1]; 0.215 in assay [2]; -0.0284 in [3]; 0.46 in assay [4]; 0.968 in [5]; 0.882 in assay [6]. Further, the composite z-score in assay [7] stood at 0.595; in assay [9] it was 0.501; in assay [10] it was 0.0373. Further, in assay [8], the z-score was 0.709 (inactive).

For the compound `C=CC[C@]1(C(=O)NCC(O)CO)N=C(c2ccc(OCCCO)cc2)O[C@H]1c1ccccc1CN=[N+]=[N-]` (stereo not given in full), the composite z-score in assay [1] is 1; in assay [2], 1.23; in [3] it was -0.0316; in assay [4], 0.36; in assay [5], -0.757; in assay [6], 0.323. For the same compound, the figures for the composite z-score in [7], in assay [9] and in assay [10] were 1.23, 0.267 and 0.189, respectively. Also, the z-score in assay [8] was -0.27 (inactive).

Take `C=CCOC(=O)[C@H]1[C@@H]2C(=O)O[C@@H](c3ccccc3)[C@@H](c3ccccc3)N2[C@@H](c2ccc(OCCOC(=O)[C@@H]3C[C@@H]4C(=O)N[C@@H](Cc5ccccc5)C(=O)N4[C@@H]3c3ccc(O)cc3)cc2)[C@]12C(=O)Nc1ccc(I)cc12`: the composite z-score is 1.36 in assay [1]; 0.0366 in assay [2]; -0.0861 in assay [3]; 0.449 in assay [4]; 0.437 in [5]; 0.422 in assay [6]. In addition, the composite z-score in assay [7] was 1.08; in [9], 0.258; in assay [10], -0.0645. Besides, the z-score in assay [8] is 1.3 (inactive).

In the case of `CC(C)C[C@@H]1NC(=O)[C@@H]2C[C@H](C(=O)NCCCCCNC(=O)CS)[C@H](c3ccc(O)cc3)N2C1=O`, the composite z-score in assay [1] was 0.0099; in [2], 1.8; in [3], -0.0986; in [4], -0.435; in assay [5], 0.0232; in assay [6], 1.75. Moreover, the composite z-score in [7] was 1.17; in assay [9], -0.265; in assay [10], -0.0994. Besides, the z-score in [8] is 2.98 (inactive).

`CC1C2C(CCCO)=CC(C3C(=O)N(C(N)=O)C(=O)C23)N1Cc1cccc(OC(F)(F)F)c1` (stereo not given): the composite z-score in [1] was -0.261; in [2], 0.913; in assay [3], -0.0558; in [4] it was 0.767; in assay [5] it was 0.53; in [6] it was 1.18. In addition, the composite z-score is 1.28 in [7], 0.269 in assay [9] and 0.0659 in assay [10]. Further, in assay [8], the z-score was 1.88 (inactive).

On to `COC(=O)[C@@]1(Cc2ccc(F)cc2)[C@H]2c3cc(C(=O)N(C)C)n(Cc4ccsc4Br)c3C[C@H]2CN1C(=O)c1ccccc1`, for which the composite z-score in [1] was 2.25; in [2], -0.3; in [3], 0.915; in assay [4] it was 1.01; in assay [5] it was 1.83; in assay [6], 1.88. Moreover, the composite z-score in assay [7] turned out to be 0.529; in assay [9], 2.68; in [10], 3.87. The z-score in [8] is 1.94 (inactive).

As for `[N-]=[N+]=NCc1ccccc1C[C@@]1(C(N)=O)N=C(c2ccc(OCCCO)cc2)O[C@@H]1c1ccccc1N=[N+]=[N-]`, the composite z-score in assay [1] is -0.459; in [2], -0.0227; in assay [3], 0.0131; in [4], 1.15; in assay [5], 1.43; in [6], 1.38. Moreover, the composite z-score in assay [7] was 1.07; in assay [9], 0.926; in assay [10], 0.0722. In addition, in [8], the z-score was -0.739 (inactive).

In the case of `Cc1cccc([C@H]2C[C@H]3C(Br)=C[C@@]2(CO)C(=O)[C@]32CO2)c1`, the composite z-score was -0.053 in assay [1]; -0.65 in assay [2]; -0.125 in assay [3]; 0.0924 in assay [4]; -0.368 in [5]; 0.131 in assay [6]. Also, the composite z-score in [7] is 0.708; in assay [9], 0.275; in assay [10], -0.0994. In addition, the z-score in assay [8] was 1.46 (inactive).

Consider `C[N+](C)(C)CCCC[C@@H]1NC(=O)[C@H]2C[C@@H](C(=O)NCCCCCN)[C@@H](c3ccc(O)cc3)N2C1=O`, for which the composite z-score was 0.0912 in assay [1]; 1.95 in assay [2]; -0.0593 in assay [3]; 0.873 in assay [4]; 0.717 in assay [5]; 1.79 in [6]. Besides, the composite z-score in [7] was found to be 1.21; in assay [9], 1.2; in [10] it was 0.0722. Besides, in assay [8], the z-score is -0.0231 (inactive).

With `COc1ccc([Si](C)(C)[C@H]2[C@H](CC(=O)N(CCO)Cc3ccccc3)O[C@@]3(C(=O)N(Cc4cccc(N5CCCCC5=O)c4)c4ccccc43)[C@@H]2C)cc1`, the composite z-score in assay [1] was -0.4; in assay [2], 1.12; in assay [3] it was -0.0557; in assay [4], 0.141; in assay [5], 0.262; in [6], 0.535. The composite z-score was 0.907 in [7], 0.0417 in assay [9] and -0.166 in assay [10]. The z-score in [8] was -2.71 (inactive).

Take `COc1ccc(C(=O)Nc2ccc(CN3C(=O)[C@@]4(O[C@@H](CC(=O)N(CCO)Cc5ccccc5)[C@H]([Si](C)(C)c5ccc(OC)cc5)[C@H]4C)c4ccccc43)cc2)cc1`: the composite z-score in assay [1] was -0.0679; in [2] it was 0.378; in [3] it was -0.135; in [4] it was 0.086; in [5], -0.769; in [6], 0.984. Besides, the composite z-score in assay [7] is 0.921; in assay [9], -0.263; in [10], -0.0074. In [8], the z-score is -2.13 (inactive).

With `COCCOC(=O)N1C(=O)[C@@]2(c3cc(C#CCNC(N)=O)ccc31)[C@H](C(N)=O)[C@H]1C(=O)O[C@H](c3ccccc3)[C@H](c3ccccc3)N1[C@@H]2c1ccc(O)cc1`, the composite z-score in [1] is -0.0585; in assay [2], 0.0947; in assay [3], -0.0899; in assay [4], 0.29; in assay [5] it was -0.148; in assay [6], 0.0637. Also, the composite z-score in [7] is 0.235; in [9], 0.0377; in [10], -0.287. In assay [8], the z-score was -0.329 (inactive).

With `C[C@]1(C(=O)NC2CC2)c2ccccc2C(=O)N(Cc2cc(F)cc(C(F)(F)F)c2)[C@H]1c1ccc(CO)cc1`, the composite z-score is -0.364 in [1]; -0.035 in assay [2]; -0.116 in assay [3]; -0.636 in assay [4]; -1.13 in assay [5]; 1.72 in assay [6]. The composite z-score was 1.37 in assay [7], -0.527 in [9] and -0.256 in [10]. Moreover, in assay [8], the z-score is -1.05 (inactive).

`COC(=O)C(CC#Cc1ccc2c(c1)[C@]1(C(=O)N2)[C@H](C(=O)NC[C@H](O)c2ccccc2)[C@H]2C(=O)O[C@H](c3ccccc3)[C@H](c3ccccc3)N2[C@@H]1c1ccc(O)cc1)C(=O)OC`: the composite z-score in [1] was -0.297; in assay [2] it was 0.328; in assay [3], -0.121; in assay [4], -0.199; in assay [5] it was 0.259; in [6] it was 0.529. The composite z-score in assay [7] is 0.773; in assay [9], 0.056; in assay [10] it was -0.131. In addition, in assay [8], the z-score is 0.589 (inactive).

Regarding `[N-]=[N+]=Nc1ccccc1C[C@]1(C(N)=O)COC(c2ccc(OCCCO)cc2)=N1`, the composite z-score in assay [1] was 1.05; in assay [2], -0.455; in assay [3], 0.0247; in [4], 0.149; in assay [5], 0.278; in [6], 1.81. The composite z-score in assay [7] is 1.34; in [9], 0.236; in assay [10] it was -0.0618. For the same compound, in [8], the z-score was 3.48 (inactive).

For `C=CC[C@H](OC(=O)Nc1ccc(SC)cc1)c1ccc(O)c(F)c1`, the composite z-score in [1] was 0.57; in [2] it was 0.274; in assay [3], -0.102; in assay [4], -0.575; in assay [5] it was -1.19; in assay [6] it was 0.659. The composite z-score in assay [7] was 1.07; in [9], -0.512; in assay [10] it was -0.156. The z-score in assay [8] was 8.09 (active).
